Biological target: C-X-C chemokine receptor type 6 (Homo sapiens) (UniProt O00574)
Experiment: antagonism of CXCR6 versus CXCR5 signaling – cell-based, CHO-K1 PathHunter beta-arrestin, luminescence, set 4, selectivity assay for CXCR6 antagonist project, profiling panel (AID 651919)
Conditions: run 4, at 79 µM (top of the series)

Chain of C-X-C chemokine receptor type 6 (Homo sapiens) (O00574 whole entry, looked up): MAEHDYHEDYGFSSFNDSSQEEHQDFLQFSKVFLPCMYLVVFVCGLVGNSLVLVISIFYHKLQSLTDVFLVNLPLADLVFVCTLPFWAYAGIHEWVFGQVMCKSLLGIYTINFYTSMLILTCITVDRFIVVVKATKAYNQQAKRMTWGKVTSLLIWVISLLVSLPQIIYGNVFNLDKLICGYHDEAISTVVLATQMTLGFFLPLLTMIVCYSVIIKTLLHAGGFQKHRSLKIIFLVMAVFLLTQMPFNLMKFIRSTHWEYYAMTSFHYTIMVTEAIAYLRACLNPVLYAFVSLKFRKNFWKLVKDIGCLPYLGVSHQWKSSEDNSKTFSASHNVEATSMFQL

| Structure (SMILES) | inhibition [%] |
| --- | --- |
| COc1cc(C(=O)NC2CC3CCCC(C2)N3CC(=O)Nc2ccccc2)cc(OC)c1OC (configuration not stated) | 92.9 |
| COc1cc(C(=O)NC2CC3CCCC(C2)N3CC(=O)Nc2ccccc2Cl)cc(OC)c1OC (configuration not stated) | 99 |

Source: PubChem BioAssay AID651919 (Sanford-Burnham Center for Chemical Genomics, 2012)
